In PubChem BioAssay:

tested on: wheat germ agglutinin (Triticum aestivum), Alexa647-labelled; assay: wheat germ agglutinin binders on compound microarrays, profiling panel, artefact control for SMM control-protein annotation, biochemical, small-molecule microarray, 635/667 nm fluorescence (AID 1140); conditions: WGA-A647 binding, 635 nm fluorescence, higher = more signal;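 note: score merges 667 nm feature emission with signal to noise over triplicate slides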

In order of rising composite z-score:
1. COC(=O)C[C@@H]1C[C@H](C)[C@]2(O1)C(=O)N(Cc1ccccc1)c1ccc(NC(C)=O)cc12  -0.259
2. O=C(OCCF)C1=CCC(c2cccc(Cl)c2)O1 (stereo unspecified)  0.177
3. C=CCC(OC(C)=O)[C@@H]1[C@@H](N(Cc2cccc3ccccc23)C(=O)c2ccc(C)cc2)c2cc(OCCCO)ccc2N1C(=O)Cc1ccc(OC)cc1 (stereo partly specified)  0.275
4. COCC1=C2[C@@H](CCc3ccccc3)OB(O)C[C@@H]2[C@@H]2C(=O)N(Cc3ccccc3)C(=O)[C@@H]2C1  0.397
5. C=CCOC(=O)[C@@H]1[C@H]2C(=O)O[C@H](c3ccccc3)[C@H](c3ccccc3)N2[C@H](c2ccc(OCCOC(=O)[C@@H]3C[C@@H]4C(=O)NCC(=O)N4[C@@H]3c3cccc(OCCO)c3)cc2)[C@@]12C(=O)Nc1ccc(I)cc12  0.449
6. C=C[C@@H](COC(C)=O)N(Cc1ccccc1[N+](=O)[O-])S(=O)(=O)c1ccc(Br)cc1  0.567
7. O=C1OCCC=C[C@H]2OC34C=CCN(Cc5ccccc5)C(=O)[C@H]3N(CCCCCO)C(=O)[C@@H]4C12 (stereo partly specified)  0.809
8. [N-]=[N+]=NCc1ccccc1[C@@H]1OC(c2ccc(OCCCO)cc2)=N[C@]1(Cc1ccccc1)C(=O)N1CCCCC1  0.903
9. CC(C)c1ccc(NN2C(C(O)c3c(F)cccc3Cl)C=CC3C(=O)N(c4ccccc4)C(=O)C32)cc1 (stereo unspecified)  0.959
10. Cc1cc(C)c(C(O)C2C=CC3C(=O)N(c4ccccc4)C(=O)C3N2Nc2ccc(C#N)cc2)c(C)c1 (stereo unspecified)  1.03
11. CC(C)(C)OC(=O)CC[C@@]1(C(=O)O)N=C(c2ccc(OCCCO)cc2)O[C@@H]1c1ccccc1N=[N+]=[N-]  1.28
